{"source": "ChEMBL document CHEMBL1201862", "about": "“PubChem BioAssay data set” (2004)", "note": "Among all 57,000 sequences or so, about 2,500 (4.4%) were called active. No stated cut-off is given here; in the data, active = GI50 up to about 1.1 µM and inactive = higher. A selection follows. Potency and affinity values are given separately.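 These data come from cells grown in 96-well plates and exposed to compound for 48 hours at five concentrations. At the GI50, growth is halved.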"}
{"test_system": "UACC-257", "test": "NCI tumour cell line growth inhibition, 48 h", "units": {"GI50": "µM"}}
{"substance": "[Bis(aminomethyl)dimethylsilane]dichloroplatinum (II), CHEMBL2146201", "GI50": 45.7}
{"substance": "[Bis(aminomethyl)ethylmethylsilane]tetrachloroplatinum(IV), CHEMBL2146192", "GI50": 3.3}
{"substance": "[Bis(aminomethyl)tetramethylenesilane]dichloropaltinum(II), CHEMBL2146205", "GI50": 59.7}
{"substance": "[Bis(aminomethyl)dimethylsilane]tetrachloroplatinum(IV), CHEMBL2146190", "GI50": 15.1}
{"substance": "CISPLATIN, CHEMBL11359", "GI50": 4.09}
{"substance": "[Bis(aminomethyl)pentamethylenesilane]dichloropaltinum(II), CHEMBL2146202", "GI50": 6.81}
{"substance": "cis-Bis[[(trimethylsilyl)methyl]amino]tetrachloroplatinum(IV), CHEMBL2146191", "GI50": 5.31}
{"substance": "[Bis(aminomethyl)pentamethylenesilane]tetrachloropaltinum(IV), CHEMBL2146204", "GI50": 7.19}
{"substance": "mu-(1,7-nanodiamine-N,N')bis-(cis-aminedichloroplatimum (II)), CHEMBL2146215", "GI50": 20.1}
{"substance": "[Bis(aminomethyl)diethylsilane]tetrachloroplatinum(IV), CHEMBL2146203", "GI50": 4.79}
{"substance": "[Bis(aminomethyl)tetramethylenesilane]tetrachloropaltinum(IV), CHEMBL2146189", "GI50": 16.4}
